# Test results as given in the supplement of paper PMC4206461.
# Values without a mark were called inactive.
# Tested on: Pseudomonas aeruginosa PA14 dppA1-A5 penta mutant + pBBR5.DppA1 (PA14_58350)
# Assay: respiration area under curve with compound as sole nitrogen source, 24 h (OmniLog AUC (arbitrary units)); higher = more respiration / better utilisation as nitrogen source, active = 2000 or more
# Method: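 Biolog Phenotype MicroArray plates PM6-PM8: each di/tripeptide is the sole nitrogen source. Tetrazolium reduction was read in the OmniLog for 24 h at 37°C and summarised as area under the respiration curve (arbitrary units). Values below 2000 count as no respiration. Strain is the SBP penta mutant complemented with DppA1 on a plasmid under its native promoter. Lys/His/Cys peptides are excluded.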
row,SMILES,respiration area under curve
1,NC(N)=NCCC[C@H](N)C(=O)N[C@@H](Cc1c[nH]c2ccccc12)C(=O)O (plate: PM6),7290 (active)
2,C[C@H](N)C(=O)N[C@@H](Cc1ccc(O)cc1)C(=O)O (plate: PM6),5920 (active)
3,CC[C@H](C)[C@H](NC(=O)[C@H](C)N)C(=O)O (plate: PM8),7110 (active)
4,N[C@@H](Cc1c[nH]c2ccccc12)C(=O)NCC(=O)O (plate: PM7),1010
5,C[C@H](N)C(=O)N[C@H](C(=O)O)[C@@H](C)O (plate: PM6),4830 (active)
6,CC(C)[C@H](N)C(=O)N[C@@H](CCC(=O)O)C(=O)O (plate: PM8),2880 (active)
7,CC[C@H](C)[C@H](NC(=O)[C@@H]1CCCN1)C(=O)O (plate: PM8),4410 (active)
8,NC(N)=NCCC[C@H](N)C(=O)N[C@@H](Cc1ccccc1)C(=O)O (plate: PM6),7570 (active)
9,CC[C@H](C)[C@H](NC(=O)[C@@H](N)Cc1ccccc1)C(=O)O (plate: PM7),7890 (active)
10,O=C(O)[C@H](CO)NC(=O)[C@@H]1CCCN1 (plate: PM8),5440 (active)
11,CC[C@H](C)[C@H](N)C(=O)N[C@@H](CC(C)C)C(=O)O (plate: PM8),4900 (active)
12,N[C@@H](Cc1ccccc1)C(=O)N[C@@H](Cc1ccccc1)C(=O)O (plate: PM7),5690 (active)
13,CC[C@H](C)[C@H](NC(=O)[C@@H](N)CC(C)C)C(=O)O (plate: PM6),3910 (active)
14,O=C(O)CC[C@H](NC(=O)[C@@H]1CCCN1)C(=O)O (plate: PM8),5380 (active)
15,C[C@@H](O)[C@H](N)C(=O)NCC(=O)O (plate: PM7),6220 (active)
16,C[C@@H](O)[C@H](N)C(=O)N[C@@H](CCCN=C(N)N)C(=O)O (plate: PM7),14200 (active)
17,CC[C@H](C)[C@H](NC(=O)[C@@H](N)CCCN=C(N)N)C(=O)O (plate: PM6),8150 (active)
18,O=C(O)CNC(=O)[C@@H]1CCCN1 (plate: PM7),6590 (active)
19,N[C@@H](Cc1ccc(O)cc1)C(=O)NCC(=O)O (plate: PM7),8600 (active)
20,O=C(O)[C@H](Cc1ccccc1)NC(=O)[C@@H]1CCCN1 (plate: PM7),6240 (active)

row,SMILES,respiration area under curve
1,CSCC[C@H](N)C(=O)NCC(=O)O (plate: PM7),3910 (active)
2,CC(C)C[C@H](NC(=O)[C@@H](N)Cc1ccc(O)cc1)C(=O)O (plate: PM7),6720 (active)
3,NC(Cc1c[nH]c2ccccc12)C(=O)NC(Cc1ccccc1)C(=O)O (stereo not given) (plate: PM7),365
4,C[C@H](NC(=O)[C@@H](N)[C@@H](C)O)C(=O)O (plate: PM7),8470 (active)
5,CC(C)[C@H](N)C(=O)N1CCC[C@H]1C(=O)O (plate: PM8),10300 (active)
6,CC[C@H](C)[C@H](NC(=O)[C@@H](N)C(C)C)C(=O)O (plate: PM7),6870 (active)
7,CC(C)C(NC(=O)C1CCCN1)C(=O)O (stereo not given) (plate: PM8),5180 (active)
8,C[C@H](NC(=O)[C@@H](N)CCC(=O)O)C(=O)O (plate: PM8),7690 (active)
9,N[C@@H](Cc1ccccc1)C(=O)N[C@@H](Cc1c[nH]c2ccccc12)C(=O)O (plate: PM7),389
10,C[C@@H](O)[C@H](N)C(=O)N[C@@H](CO)C(=O)O (plate: PM8),5330 (active)
11,N[C@@H](Cc1c[nH]c2ccccc12)C(=O)N[C@@H](CO)C(=O)O (plate: PM7),2890 (active)
12,CSCCC(NC(=O)C(N)CC(C)C)C(=O)O (stereo not given) (plate: PM6),1220
13,CC(C)[C@H](N)C(=O)NCC(=O)O (plate: PM7),6900 (active)
14,N[C@@H](CO)C(=O)N[C@@H](CO)C(=O)O (plate: PM7),6490 (active)
15,CSCCC(N)C(=O)NC(CCSC)C(=O)O (stereo not given) (plate: PM7),0
16,C[C@@H](N)C(=O)NCC(=O)NCC(=O)O (plate: PM8),46.7
17,NC(=O)CC[C@H](NC(=O)[C@@H](N)Cc1ccc(O)cc1)C(=O)O (plate: PM7),12100 (active)
18,CC(C)[C@H](N)C(=O)N[C@@H](Cc1ccc(O)cc1)C(=O)N[C@H](C(=O)O)C(C)C (plate: PM8),7350 (active)
19,NCC(=O)NCC(=O)O (plate: PM6),2050 (active)
20,CC(C)C[C@H](N)C(=O)N1CCC[C@H]1C(=O)O (plate: PM8),5120 (active)
